Shown are actives, neighbours in structure and some others; about 13% of the full set was active somewhere.
HCMV inh: qHTS Assay for inhibitors of the human cytomegalovirus (HCMV); HFF cells, HCMV-luciferase reporter, 72 h; hits give low values; activity change, negative = inhibition, % at 57.5 µM; 410,000 tested, 4.5% active; in the data active = activity change below about -60%; inconclusive = no clear call, values can overlap the other calls; inactive = above about -39%
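Steps: HFFs plated, 16 h 37C; compounds added; HCMV-luciferase added to MOI 1 PFU/cell; 72 h 37C; OneGlo reagent, 5 min room temperature; luminescence read, normalized to controls.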
Pf growth 48h: Primary qHTS for delayed death inhibitors of the malarial parasite plastid, 48 hour incubation; P. falciparum luciferase growth in erythrocytes, 48 h; Potency, µM (highest dose often 28.7 µM), without a hit: at the top dose activity change, negative = inhibition, usual class: inhibitors; 310,000 tested, 5.9% active; AID 504832, 2011; also: potency is read from the fitted curve at half-maximal effect
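Growth was read as firefly luciferase luminescence after a 48 h, 37 C, 5% CO2 exposure of compounds to reporter-bearing P. falciparum cultures (0.1% parasitemia, 2% hematocrit final) in Albumax-supplemented RPMI 1640.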
HCV inhibitor: qHTS Assay for Inhibitors of Hepatitis C Virus (HCV); 340,000 tested, 3.4% active; Potency, µM (doses to about 41.8 µM), inactives show at the top dose activity change, negative = inhibition, hits mostly inhibitors; AID 651820, 2012; Huh7.5.1 HCVcc-Cre infection, luciferase reporter, 44 h; also: potency is read from the fitted curve at half-maximal effect
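Luciferase read-out (15 sec integration) after a 15 min room-temperature substrate step quantifies HCVcc-Cre infection. Cells, 1,000 per well, had compound added 4 h post-plating, then virus at ~0.5 moi, and were cultured 44 h.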
Pf growth 96h: Primary qHTS for delayed death inhibitors of the malarial parasite plastid, 96 hour incubation; 320,000 tested, 6.9% active; Potency, µM (series often up to 28.7 µM), without a hit: at the top dose activity change, negative = inhibition, actives largely listed as inhibitors; AID 504834, 2011; P. falciparum luciferase reporter growth, 96 h; also: potency is read from the fitted curve at half-maximal effect
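Compounds incubated with erythrocytes infected by luciferase-expressing P. falciparum (2% hematocrit, 0.05% parasitemia final) for 96 hours, 37 C in 5% CO2. Growth inhibition scored as decreased luciferase luminescence.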
Active calls of the source: *; ? = inconclusive; . = no result shown; [ ] = another dose, or the depositor's remark. Unless noted, calls follow the shape of the dose curve; as a rule, active = well fitted inhibition curve with a large enough effect; inconclusive = small, poorly fitted or top-dose-only effect, or another doubt; inactive = no such curve, though single readings can be large or run the other way. % is scaled to controls: 0 for no effect and ±100 for the full control effect.

SMILES | HCMV inh | Pf growth 48h | HCV inhibitor | Pf growth 96h
Cc1cc(-n2c(SCC(=O)Nc3ccc(Br)cc3)nc3n[nH]c(C)c3c2=N)ccc1Cl | -75* | ? | -16% | 44%
Cc1cc(N)c(NC2=CC(=O)CC(C)(C)C2)cc1C | 61 | -4% | 21% | 10µM*
O=C1CSC(c2cn(-c3ccccc3)nc2-c2ccccc2)N1Cc1ccco1 (stereo unspecified) | -21 | 13µM* | ? | 2.9µM*
O=C(Nc1ccc(-c2nc3ncccc3o2)cc1)c1ccc([N+](=O)[O-])o1 | -76* | 9.3µM* | 3.5µM* | -2%
O=C(O)CSCC(=O)NCc1c(Cl)cccc1Oc1ccccc1 | 23 | 6% | 14% | 21%
CCOc1cc(/C=N\NC(=O)c2ccc(NC(=O)C(C)(C)C)cc2)ccc1OC(=O)c1cccc(C)c1 | -11 | ? | 3.2µM* | ?
CCOC(=O)c1c(C)n(-c2ccccc2)c2ccc(OC(=O)c3ccccc3)cc12 | -4 | . | . | .
O=C(Nc1ccccc1CC[N+](=O)[O-])N1CCN(c2ccccc2)CC1 | -24 | 10µM* | -7% | 12µM*
CCN(CC)S(=O)(=O)c1ccc2c(c1)nc(SCC(=O)N1CCOCC1)n2-c1ccccc1OC | 16 | ? | 6% | 12µM*
CC(=O)Nc1ccc(NCC(O)COc2ccccc2)cc1 (stereo unspecified) | 64 | 6% | -8% | ?
CCCC(=O)Nc1ccc(C(=O)Nc2cccc(OC)c2)cc1 | -74* | 91% | -22% | 85%
CCc1ccccc1N(CC)C(=O)c1c(C)oc2ncnc(N3CCOCC3)c12 | -24 | . | . | .
Cc1ccc(C)n1-c1cc([N+](=O)[O-])ccc1-n1ccnc1 | 14 | 12µM* | -20% | ?
CCOc1ccccc1-c1noc(CSc2nnc(-c3ccccc3)n2-c2ccc(OC)cc2)n1 | -16 | . | . | .
c1ccc2c(c1)nc(NCc1ccc3c(c1)OCO3)n2CCN1CCOCC1 | -7 | -22% | 31% | 21%
CCCCCOC(=O)CSc1nc2sc3c(c2c(=O)n1Cc1ccccc1)CC(C)(CC)OC3 (stereo unspecified) | -10 | . | . | .
O=C(NCC(c1ccc2c(c1)OCO2)N1CCOCC1)c1cccc(Cl)c1 (stereo unspecified) | 19 | . | . | .
COc1ccc2nc(NC(=O)c3ccc(S(=O)(=O)N4CCC(C)CC4)cc3)sc2c1 | 25 | . | . | .
O=S(=O)(NCC(c1ccco1)N1CCN(c2ccc(F)cc2)CC1)c1cc(F)ccc1F (stereo unspecified) | -4 | . | . | .
O=C1N2CCSC2=NC1(NS(=O)(=O)c1ccccc1)C(F)(F)F (stereo unspecified) | -1 | -12% | 7% | 1µM*
O=C(c1cnccn1)N1CCc2ccccc2C1 | -100* | 1% | 13% | -17%
O=C1C(=O)N(CCCn2ccnc2)C(c2ccc(Br)cc2)/C1=C(\O)c1ccc2c(c1)OCCO2 (stereo unspecified) | 20 | 0% | 13% | 9.3µM*
CC(C)(C)C(=O)Nc1ccc(C(=O)N/N=C/c2ccccc2OC(=O)c2ccccc2)cc1 | -35 | ? | ? | 4.1µM*
COC(=O)c1ccc(CSc2nnc(CNC(=O)COc3ccc(Cl)cc3)o2)o1 | -12 | -12% | ? | 5.9µM*
COCCNC(=O)c1cc2c(=O)[nH]c3ccccc3c2s1 | 31 | ? | 3% | 1.2µM*
SMILES | HCMV inh | Pf growth 48h | HCV inhibitor | Pf growth 96h
O=C(Nc1ccc(Cl)c(Cl)c1)Nc1nc(-c2ccccc2)cs1 | ? | ? | ? | 2.3µM*
COc1ccc(-c2cc(C(=O)N3CC(C)CC(C)C3)c3ccccc3n2)cc1 (stereo unspecified) | 6 | 2.9µM* | 6% | 3.7µM*
S=C(Nc1cccc(Cl)c1Cl)NC1CCN(Cc2ccccc2)CC1 | -66* | ? | ? | -21%
Cc1ccc(NC(=O)CSCC(=O)N=c2sccn2C)cc1 | -2 | 0% | 0% | 9%
Cc1cc(NCCCn2ccnc2)n2nc(-c3ccc(Cl)cc3)cc2n1 | -28 | 2.6µM* | -11% | 20%
COCCNC(=O)c1cnc2sc(N3CCC(C)CC3)nn2c1=O | 11 | . | . | .
CC[C@H](C)Cc1cn([C@@H](CCCCN)C(=O)NCCCCCCCCCCC(=O)N2CCNCC2)nn1 | -9 | 12µM* | 18% | ?
Cc1cc(-c2cc(C(=O)O)c3ccccc3n2)c(C)s1 | 7 | 16% | 19% | 1.7µM*
C=CCn1c(SCC(=O)N2CC(=O)Nc3ccccc32)nc2scc(-c3ccccc3)c2c1=O | 27 | 8.3µM* | -18% | 4.7µM*
O=C(NCCCN1CCCC1=O)c1ccc(Cl)c(S(=O)(=O)N2CCCCC2)c1 | -33 | 8.3µM* | -22% | 5.2µM*
O=c1c(-c2cccs2)cc(-n2c(=O)[nH]c3ccccc32)cn1-c1ccccc1 | -6 | . | . | .
Cc1ccc(-n2nc3c(N4CCC(C(=O)N(C)Cc5ccccc5)CC4)nnc(C)c3c2C)cc1 | -5 | . | . | .
CC(C)CNC(=S)NC1CC2CCCC(C1)N2Cc1cccs1 (stereo unspecified) | 10 | 13µM* | -4% | 3.7µM*
COc1cc(C2CC(=O)N(CC(=O)NCc3ccco3)c3ccccc3S2)cc(OC)c1OC (stereo unspecified) | 10 | 10µM* | ? | 85%
Cc1ccc(Cl)cc1NC(=O)C1CCN(S(=O)(=O)c2cccc3nonc23)CC1 | -28 | . | . | .
CC(=O)c1cccc(Nc2nc(-c3ccccc3)nc3ccccc23)c1 | -31 | ? | 10µM* | -16%
Cc1ccc2nc(-c3ccncc3)c(Nc3ccc(C(C)C)cc3)n2c1 | 2 | . | . | .
COc1ccccc1N(C(=O)CCl)c1cn(C(C)=O)c2ccccc12 | -97* | ? | ? | ?
Cc1c(C(=O)N2CCN(c3ccccc3F)CC2)sc2ncn(CC(=O)N3CCOCC3)c(=O)c12 | -25 | ? | 12% | .
COCc1cc(CN(C)C(=O)c2oc3c(F)cccc3c2C)[nH]n1 | -15 | 11% | 4% | 13µM*
CCC(C)NCCCOc1ccc(Cl)cc1C(C)(C)C (stereo unspecified) | -10 | 7% | -26% | -28%
COc1ccc(NC(=O)c2cc(-c3ccccc3O)n[nH]2)cc1Cl | -2 | 2.6µM* | -25% | 2.1µM*
CCC(NC(C)C)C(O)c1ccc(O)c(O)c1 (stereo unspecified) | 74 | ? | 2%[8.37 µM] | ?
Cc1cc(S(=O)(=O)N(Cc2ccc(C(C)C)cc2)CC2CCCO2)ccc1-n1cnnn1 (stereo unspecified) | -77* | . | ? | ?
CCc1ccc(OCC(=O)Nc2ccc(N3CCN(C(=O)c4ccccc4)CC3)cc2)cc1 | -34 | -18% | 1% | -9%
CCCC1(C(=O)O)NC(c2ccc(OC)cc2O)C2C(=O)N(c3ccc(OC)cc3)C(=O)C21 (stereo unspecified) | 5 | . | 1% | 15µM*
COc1ccc(-c2nnc3ccc(SCC(=O)N4CCOCC4)nn23)cc1 | 1 | 24% | 3% | 34%
Cc1ccc(Nc2ccccc2)cc1 | -14 | -10% | 16% | ?
CC1=C(C(=O)Nc2cccnc2)C(c2ccc(C)cc2)n2nc(SCc3ccccc3F)nc2N1 (stereo unspecified) | 7 | . | . | .
Cc1ccc(NC(=O)c2c(C)oc3ccc(O)c(CN4CCCC4)c23)c(C)c1 | -6 | . | . | .

Bioassay records (PubChem)
